Data taken from PubChem BioAssay AID624330 (Southern Research Specialized Biocontainment Screening …, 2012).
Among all 340,000 compounds or so, about 2,100 (0.62%) were called active.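 The calls were made as follows: active = first-screen hits whose inhibition reached a set limit at any dose in the follow-up dose series; inconclusive = inhibition above the set first-screen limit but never retested; inactive = the rest.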 These entries were drawn from the full list. Potency and affinity values are given separately.

Target: Rac GTPase-activating protein 1 (Homo sapiens) (UniProt Q9H0H5)
Assay: blockers of MgcRacGAP-driven Rac1 GTP hydrolysis – biochemical, ADP Hunter fluorescence, primary and confirmatory, confirmation (AID 624330);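 also: fluorescence reports GDP produced by GAP-driven GTP hydrolysis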
Conditions: MgcRacGAP-stimulated Rac1 GTP hydrolysis, at 30 µM, stronger effect = higher value, GST-tagged Rac1 F28L mutant substrate

Sequence of Rac GTPase-activating protein 1 (Homo sapiens) (Q9H0H5 whole entry, looked up): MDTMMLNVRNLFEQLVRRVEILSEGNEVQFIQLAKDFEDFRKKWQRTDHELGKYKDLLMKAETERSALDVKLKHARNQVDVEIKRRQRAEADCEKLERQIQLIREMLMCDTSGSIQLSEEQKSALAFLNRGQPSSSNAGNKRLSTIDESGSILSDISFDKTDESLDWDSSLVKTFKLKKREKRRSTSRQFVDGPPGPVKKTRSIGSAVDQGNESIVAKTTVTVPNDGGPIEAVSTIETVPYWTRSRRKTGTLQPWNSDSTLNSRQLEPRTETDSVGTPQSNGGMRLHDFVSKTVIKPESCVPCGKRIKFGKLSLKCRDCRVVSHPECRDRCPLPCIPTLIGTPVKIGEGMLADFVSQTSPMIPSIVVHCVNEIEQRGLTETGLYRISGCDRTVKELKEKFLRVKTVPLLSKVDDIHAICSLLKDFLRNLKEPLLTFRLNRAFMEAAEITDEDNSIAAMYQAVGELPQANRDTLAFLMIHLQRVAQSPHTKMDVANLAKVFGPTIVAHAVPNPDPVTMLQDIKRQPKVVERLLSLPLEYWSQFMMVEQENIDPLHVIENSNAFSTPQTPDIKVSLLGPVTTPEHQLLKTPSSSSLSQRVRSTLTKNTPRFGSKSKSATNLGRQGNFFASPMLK

inhibition, inactive:
CCCN(CCC)CCNC(=O)CCC(=O)Nc1ccc2nc(N3CCN(C)CC3)cc(C)c2c1 26.7%, CCCCNC(=O)CCC(=O)Nc1ccc2nc(N3CCN(C)CC3)cc(C)c2c1 11.9%, CCN(C(=O)CN1C(=O)c2ccc([N+](=O)[O-])cc2C1=O)C1CCCCC1 -1.26%, COc1cccc(OCC(O)CNC2CCCC2)c1 (stereo not drawn) -1.44%, CCC(CC)CN1C(Nc2ccccc2)=NC[C@@H]1C 1.3%, C=CCc1cc(/C=C2/NC(=O)N(CC(=O)OC)C2=O)cc(OC)c1O 10.1%, O=C(CSc1nc(C2CCCCC2)n(-c2ccccc2)n1)NCC(F)(F)F 8.72%, NC(=O)NC(=O)CSc1nc(C2CCCCC2)n(-c2ccccc2)n1 3.47%, O=C(Nc1nccs1)C1CC(=O)N(CCc2ccc(F)cc2)C1 (stereo not drawn) 6.31%, Nc1nonc1-n1nnc(C(=O)N/N=C/c2cccc(Cl)c2)c1CN1CCCCCC1 3.77%, C=CCOC1COC2C(OCC=C)COC12 (stereo not drawn) 3.53%, c1ccc(CCNCCOc2ccccc2)cc1 17.6%, CC(=O)NCCOc1cccc2ccccc12 -4.94%, Cc1ccc(OCCCCNC(C)c2ccccc2)c(C)c1 (stereo not drawn) 28.7%, COc1ccc(OCCCNCCc2ccccc2)cc1 4.94%, Cc1ccc(S(=O)(=O)N2CC=C(C(=O)NCc3ccccc3)CC2)cc1 6.07%, CC(=O)c1ccc(NC(=O)C[n+]2ccccc2)cc1 10.2%, CCOc1ccc(CCNC(=O)COC(=O)c2cc(OC)c(OC)cc2[N+](=O)[O-])cc1OCC -1.41%, Cc1ccc(NC(=O)CN(C)Cc2nc3ccccc3c(=O)[nH]2)c(Br)c1 4.68%, CCOCCCNCc1ccc(OC)c(OC)c1 13.9%, CCOc1cc2nc(-c3ccc(OC)c(OC)c3)nc(NCCCN3CCOCC3)c2cc1OC 18.4%, COCCCNc1nc2cc(OC)c(OC)cc2c2nc(-c3ccccc3)nn12 2.71%, COCCNc1nc(=S)[nH]c2cc(OC)c(OC)cc12 15.3%, CCCCn1c(N)c(N(CC(C)C)C(=O)CCNC(=O)c2ccccc2Cl)c(=O)[nH]c1=O 6.4%, CCOc1cc(C(=S)N2CCOCC2)ccc1OS(=O)(=O)c1ccc(OC)cc1 3.51%, C[C@@H]1CN([C@H](C)CO)C(=O)CCCn2nncc2CO[C@H]1CN(C)S(=O)(=O)c1ccc2ccccc2c1 12.9%, CCCCNC(=O)Cn1cnc2c(cnn2-c2ccc(C)cc2)c1=O 6.17%, Clc1nssc1=Nc1ccccc1 13.8%, Clc1ccc(N=c2ssnc2Cl)cc1 14.7%, O=C(N/N=C/c1ccc([N+](=O)[O-])o1)c1cc(-c2cccc(Br)c2)nc2ccccc12 -2.15%, Cn1c(=Nc2ccc(N3CCOCC3)cc2)ccc2ccccc21 16.1%, C/C(=N\N=c1/sc2ccccc2n1C)c1ccc(N2CCOCC2)cc1 6.81%, O=[N+]([O-])c1cccc(-c2ccc(C(=S)N3CCN(c4ccc(F)cc4)CC3)o2)c1 5.79%, Cc1ccc2nsnc2c1NC(=O)c1ccc([N+](=O)[O-])cc1 14.4%, CN(C)c1ccc2nsnc2c1[N+](=O)[O-] 7.42%, Brc1ccc(-c2cn3c(n2)SCC3)cc1 15.1%, Cc1ccc(-c2cn3c(n2)SCC3)cc1 14.4%, CCCCNc1c(-c2ccc(SC3CCCCC3)c(OC)c2)nc2ccc(C)cn12 2.06%, O=C(Nc1ncccn1)C1c2ccccc2Oc2ccccc21 2.37%, COC(=O)c1ccc(Oc2ccc3nnc(C)n3n2)cc1 -0.14%, COc1ccc2nnc(-c3ccccc3)n2n1 10.9%, CC(=O)Nc1ccc2sc(NC(=O)CN3CCOCC3)nc2c1 7.43%, CCCCc1cc(=O)oc2cc(OCC(=O)Nc3ccccn3)ccc12 11.4%, CSc1nc(=O)n2cccc(C)c2n1 0.29%, Cc1ccn2c(C(C)O)nnc2c1 (stereo not drawn) 11.7%, Cc1ccn2c(=O)cc(C)nc2c1 -1.02%, Cc1cccn2c(N)c(-c3ccccc3)nc12 7.39%, c1ccn2c(Cc3nnc4ccccn34)nnc2c1 3.25%, Fc1ccc(-c2nnc3ccccn23)cc1 0.86%, O=C(CCC(=O)N1CCOCC1)NCCc1ccccc1 0.87%, CCN(CC(=O)Nc1ccc(NC(C)=O)cc1)C(=O)c1ccc2c(c1)S(=O)(=O)N=C1CCCCCN12 1.15%, CCOc1ccccc1NC(=S)N1CCCCCC1 5.32%, CCOC(=O)/C(C#N)=C1/C=Cc2ccccc2N1CC 12.8%, CCOC(=O)/C(C#N)=C1/C=CN(Cc2ccccc2)C=N1 6.15%, CCCCN1C(=O)/C(=C(/C#N)C(N)=O)c2ccccc21 10.6%, CCOC(=O)C(C#N)=C1CCN(Cc2ccccc2)CC1 11.1%, Cc1ccc(C(=O)NC(NCc2ccco2)C(Cl)(Cl)Cl)cc1 (stereo not drawn) 2.01%, O=C(NCCCN1CCCC1)c1ccc2c(c1)N(Cc1ccccc1)CCS2 -3.35%, O=C(COC(=O)CCc1c[nH]c2ccccc12)NCc1ccccc1 4.56%, COCCNC(=S)N(Cc1cc2cc(C)ccc2n2nnnc12)C1CCCC1 1.01%, COc1ccc(C(=O)NC(=S)N(C)Cc2ccccc2)cc1Br 3.69%, Cc1nc2scc(C)n2c(=O)c1S(=O)(=O)N1CCN(c2ccc(F)cc2)CC1 5.64%, Cc1nc2scc(C)n2c(=O)c1S(=O)(=O)N1CCN(c2ccccc2)CC1 1.78%, O=CN(/C=C1\Sc2ccccc2C1=O)Cc1ccccc1 10%, Cc1sc2ncnc(Nc3ccccc3)c2c1C 4.64%, COc1ccc(/C=N/Nc2ncnc3sc(C)c(C)c23)cc1 11.8%, Cc1sc2ncnc(N/N=C/c3cccc(O)c3)c2c1C 20.2%, Cc1ccc(Nc2ncnc3sc(C)c(C)c23)cc1 18.3%
